Bioassay records (PubChem)
Rows were chosen to be rich in hits. Some 10% of all compounds tested hit in one or more screens of this group.
Luc counter: Counterscreen for Luciferase (Kinase-Glo TM) Inhibition. 200,000 tested, 0.28% active. Potency, µM (series often up to 38.3 µM), for inactives: top-dose activity change, negative = inhibition, hits mostly inhibitors. Kinase-Glo luciferase, ATP luminescence, 8 min. Luciferin 4-monooxygenase (Photuris pensylvanica), Q27757; active = well fitted inhibition curve with a large enough effect; inconclusive = small, poorly fitted or top-dose-only effect; also: potency is read from the fitted curve at half-maximal effect; nearly all actives have a fitted effect of over 60% in size
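Kinase-Glo luciferase light output from ATP and luciferin was measured with 10 uM ATP, within the enzyme's linear range. Buffer: 50 mM imidazole pH 7.2, 50 mM KCl, 7 mM MgCl2, 0.01% Tween 20, 0.05% BSA; luminescence read after 8 min at ambient temperature.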
ALDH1A1 block: qHTS Assay for Inhibitors of Aldehyde Dehydrogenase 1 (ALDH1A1); Aldehyde dehydrogenase 1A1 (Homo sapiens), P00352; Purified ALDH1A1, NADH fluorescence, propionaldehyde substrate; Potency, µM (titrated, usually from 75.3 µM), for the others: at the top dose activity, negative = inhibition, actives largely listed as inhibitors; 220,000 tested, 7.3% active;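 also: potency is read from the fitted curve at half-maximal effect; plate controls were no enzyme wells and a reference inhibitor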
Target sequence (P00352 whole entry, looked up): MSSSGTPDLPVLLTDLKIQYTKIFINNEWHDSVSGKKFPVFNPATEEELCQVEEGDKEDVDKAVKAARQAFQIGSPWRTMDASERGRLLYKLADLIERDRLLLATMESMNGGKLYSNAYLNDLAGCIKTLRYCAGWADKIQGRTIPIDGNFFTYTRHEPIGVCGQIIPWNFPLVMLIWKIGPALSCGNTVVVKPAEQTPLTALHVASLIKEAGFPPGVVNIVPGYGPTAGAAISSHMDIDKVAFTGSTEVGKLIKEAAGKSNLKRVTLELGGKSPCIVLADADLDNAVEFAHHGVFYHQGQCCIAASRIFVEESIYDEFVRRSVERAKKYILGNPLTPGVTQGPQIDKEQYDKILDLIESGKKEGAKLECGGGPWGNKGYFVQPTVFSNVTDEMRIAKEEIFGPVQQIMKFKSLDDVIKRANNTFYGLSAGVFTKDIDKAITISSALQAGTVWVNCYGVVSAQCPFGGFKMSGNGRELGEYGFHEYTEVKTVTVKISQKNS
PNC assembly inh: High Content Assay for Compounds that inhibit the Assembly of the Perinucleolar Compartment; 140,000 tested, 3.1% active; AID 2417, 2010; activity change (PNC), negative = inhibition, % at 10 µM; PC3M PTB-GFP, PNC prevalence imaging, 16 h; hits give low values;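 active = readout at or below -70, meaning at least 70% loss of cells showing the perinucleolar compartment, a nuclear body marking cancer cells; inconclusive = readout between -30 and a set limit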;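 also: plate controls were DMSO wells for no effect and camptothecin positive control wells for full effect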
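PC3M cells stably expressing PTB-GFP, 750–1000 cells/well, treated 16 h at 37 °C with compound (23 nl of library stock), in duplicate. After paraformaldehyde fixation and Hoechst stain, imaged at 20x; PNC prevalence scored by image analysis.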
HPGD block: qHTS Assay for Inhibitors of HPGD (15-Hydroxyprostaglandin Dehydrogenase); 15-hydroxyprostaglandin dehydrogenase [NAD(+)] (Homo sapiens), P15428; purified HPGD, NADH fluorescence kinetic, PGE2 substrate; Potency, µM, for the others: at the highest dose activity change, negative = inhibition, actives largely listed as inhibitors; 150,000 tested, 4.3% active; AID 894, 2007; also: potency is read from the fitted curve at half-maximal effect
Target sequence (P15428 whole entry, looked up): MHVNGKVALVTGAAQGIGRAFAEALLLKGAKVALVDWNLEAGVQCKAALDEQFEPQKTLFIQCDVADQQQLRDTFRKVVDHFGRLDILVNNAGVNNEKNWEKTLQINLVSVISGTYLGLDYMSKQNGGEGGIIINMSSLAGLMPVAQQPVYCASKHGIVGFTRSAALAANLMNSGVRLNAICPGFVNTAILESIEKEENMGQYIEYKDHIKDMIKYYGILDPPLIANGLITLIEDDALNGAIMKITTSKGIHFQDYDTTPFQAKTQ
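20 nM HPGD preincubated 15 min at room temperature with compound in 50 mM Tris-HCl pH 8, 0.01% Tween 20. Started with 1 mM NAD+ and 30 uM prostaglandin E2; NADH fluorescence (360/450 nm) read 5 times over 30-s intervals, last minus first.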
LMNA splice mod: qHTS Assay for Modulators of Lamin A Splicing | AID 1487, 2009 | Potency, µM (titrated, usually from 46.1 µM), for inactives: at the top dose ratio change, negative = inhibition, hits mostly inhibitors | HeLa LMNA splicing GFP/RFP minigene ratio, 48 h | 200,000 tested, 0.01% active; active = well fitted inhibition curve with a large enough effect in the signal ratio, with a control signal flat, not every such curve was filed as active; inconclusive = small, poorly fitted or top-dose-only effect, or effect the other way, or a change in a side signal; the % refers to the signal ratio; also: potency is read from the fitted curve at half-maximal effect
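S3 HeLa stable clones carrying a lamin A-EGFP splicing minigene plus DsRed2 were seeded at 600 cells/well in Opti-MEM with 2% FBS, pin-dosed and incubated 48 h at 37°C. Acumen cytometry (488 nm) gave the GFP/RFP total-intensity ratio.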
An asterisk follows results filed as active; ? = inconclusive; . = no result given; [ ] = remark or other dose. Unless noted, calls follow the shape of the dose curve; as a rule, active = well fitted inhibition curve with a large enough effect (not every such curve was filed as active); inconclusive = small, poorly fitted or top-dose-only effect, or another doubt; inactive = no such curve, though single readings can be large or run the other way. Unless noted, % is scaled to controls: 0 for no effect and ±100 for the full control effect.

SMILES	Luc counter	ALDH1A1 block	PNC assembly inh	HPGD block	LMNA splice mod
O=C(CSc1ccccc1)Nc1nccs1	1.7%	11.6%	.	.	3.3%[46 µM]
COc1cc2c(cc1OC)C(c1ccc(-c3cc(Cl)ccc3Cl)o1)=NCC2	1.6%	?	?	15.8µM*	?
CC(C)N(Cc1cc2ccccc2[nH]c1=O)C(=O)c1ccco1	0.0%	17.8µM*	.	.	.
NC(N)=NCCCC(=O)O	-2.1%[7.66 µM]	0.5%[13.5 µM]	.	-2.1%	.
COC(=O)c1sccc1NC(=O)c1sccc1C	0.9%	-3.7%	-100.0*	?	-14.6%
O=C(Nc1cc(Cl)cc(Cl)c1)C(NCC1CCCO1)c1ccccc1 (stereo not drawn)	.	4.47µM*	22.0	.	-14.3%
COc1ccc(N(Cc2cc3ccc(C)cc3[nH]c2=O)C(=O)c2ccco2)cc1	-3.6%	?	-84.0*	-1.6%	?
CCSC(N)=Nc1ccc(C(F)(F)F)cc1	-3.0%	?	.	-26.4%	?
COc1cc(-c2noc(CCCC(=O)NCc3ccco3)n2)cc(OC)c1OC	-2.5%	-13.7%	-100.0*	-18.0%	-5.2%
O=C(CCc1ccccc1)Nc1ccc(F)cc1F	-4.4%	9.4%	-26.2	-8.7%	0.7%
CC(=O)N1CCN(C(=O)COc2ccc(Br)cc2)CC1	-3.0%	?	-81.3*	-2.9%	9.3%
Cc1ccc(NC(=O)c2ccc(NCc3ccc(F)cc3)nc2)cc1	1.8%	?	.	.	13.9%[46 µM]
Cc1ccc(-c2nn(-c3ccccc3)c3[nH]c(=O)c(CNCc4ccccc4)cc23)cc1	1.6%	?	86.9	-23.4%	?
O=C(NC1CSC/C1=N\O)c1ccccc1 (stereo not drawn)	-2.2%	22.4µM*	10.3	-10.8%	4.5%
O=C(Nc1ccccc1)Nc1ccno1	.	2.3%	.	.	.
COc1ccc2c(c1OC)OCC(c1ccc(OC)c(OC)c1OC)C2 (stereo not drawn)	-1.6%	-1.8%	.	-3.9%	-21.9%
Cc1cc(C)cc(NC(=O)c2cc(S(=O)(=O)N3CCC(C)CC3)cn2C)c1	.	.	.	.	-7.3%[46 µM]
Cc1ccccc1CN1C(=O)c2ccccc2Sc2ccc(C(=O)OCc3ccco3)cc21	.	.	.	.	-8.3%[46 µM]
O=S(=O)(c1ccc(F)cc1)c1nc(-c2ccccc2F)oc1N1CCCCC1	3.8%	5.01µM*	32.8	-6.4%	3.3%
COc1ccc(CNC(=O)Cn2c(=O)n3nc(-c4ccc(OC)cc4)nc3c3ccccc32)cc1	.	.	.	.	12.8%[46 µM]
CCCCN(C(=O)Nc1ccc(Cl)cc1)C1CCN(C(C)=O)CC1	0.9%	?	-94.7*	-7.6%	?
COC(=O)[C@H](CCSC)NC(=O)C/C=C\[C@@H](C)CO	.	6.1%[13.5 µM]	.	.	.
COc1ccc(NC(=O)c2[nH]ncc2[N+](=O)[O-])cc1	-12.2%	15µM*	.	.	-18.7%[46 µM]
Cc1ccc(NC(=O)CSc2nc3ccccc3c3nc4ccccc4n23)cc1	-9.8%	-6.2%	-107.5*	-15.2%	?
Cc1ccc(CNS(=O)(=O)c2ccc(C(C)(C)C)cc2)n1C	0.3%	8.91µM*	37.6	-11.0%	8.1%
SMILES	Luc counter	ALDH1A1 block	PNC assembly inh	HPGD block	LMNA splice mod
Cc1cccc(C#Cc2ccccc2)n1	12.6µM*	-8.2%	.	?	?
CCCCCCC(=O)Cc1cc(OC)c(OC)cc1/C=C(/C(C)=O)C(=O)OC	.	-1.5%[13.5 µM]	.	.	.
COC(=O)c1ccc(CSc2nc3c([nH]c4ccccc43)c(=O)n2-c2cccc(Cl)c2)o1	.	.	.	.	29.6%[46 µM]
Cc1ccccc1NC(=O)Cn1cc(S(=O)(=O)N2CCCC2)c(S(=O)(=O)N2CCCC2)c1	.	.	.	.	-6.2%[46 µM]
Cc1nc(N2CCCC2)c2c(C(=O)Nc3ccc(Br)cc3F)c(C)oc2n1	.	.	.	.	11.7%[46 µM]
Cc1sc2c(c1C)CN(Cc1ccncc1)CN2C(=O)c1ccco1	-6.0%	25.1µM*	-17.6	-22.0%	-6.9%
c1coc(-c2nc3c([nH]2)CCc2nonc2-3)c1	-7.2%	2.82µM*	?	?	1.8%
Cn1c(=O)n(C)c2cc(/C=N/NC(N)=S)ccc21	1.2%	1.4%	.	.	-21.1%[46 µM]
O=C(c1ccco1)N1CCN(c2nnc(-c3ccccc3)c3ccccc23)CC1	2.5%	25.1µM*	3.2	-6.3%	3.5%
CCc1nnc(NC(=O)CSc2nnc(-c3ccco3)o2)s1	2.6%	5.9%	.	.	.
COc1ccc(CCN2C(=O)CC(Sc3ncccc3C(=O)O)C2=O)cc1OC (stereo not drawn)	-3.1%	3.55µM*	?	-11.9%	-18.1%
CCOC(=O)C1(C)/C(=N/Nc2ccccc2)C(=O)C(=O)N1c1ccccc1 (stereo not drawn)	-1.2%	?	-8.1	-15.5%	5.1%
Cc1ccc2nc(SCC(=O)NCc3ccco3)c(C)cc2c1	-3.9%	15.8µM*	.	.	-18.6%[46 µM]
CCOC(=O)c1c(NC(=O)CSc2nnnn2-c2ccc(OC)cc2)sc(C)c1C	-2.2%	1µM*	-6.1	2.82µM*	4.5%
CN(C)/C=C1/C(=O)N(c2ccc([N+](=O)[O-])cc2)N=C1c1ccccc1	-2.7%	15.8µM*	?	-15.4%	?
O=C(c1nc2ccc(Cl)cn2c1CNCCn1ccnc1)N1CCCCCCC1	-1.8%	?	.	.	?
Cc1nc(N2CCN(C(=O)c3ccco3)CC2)c2c3c(sc2n1)CCC3	-6.2%	?	-5.6	28.2µM*	?
CCOC(=O)c1ccc(N2C(=O)C=CC2=O)cc1	-4.7%	0.0631µM*	?	1.41µM*	?
Cc1ccccc1N=C1NC(=O)CS1	13.9%	4.4%	-4.8	-6.0%	6.1%
COc1cccc(C(=O)NCC(=O)OCc2cc(=O)n3c(C)csc3n2)c1	.	.	.	.	9.3%[46 µM]
COc1cc2cc(C#N)c(SCC(=O)N3CCOCC3)nc2cc1OC	1.4%	-1.5%	-100.0*	-28.0%	-9.7%
COc1cc(C)cc(OC)c1/C=C\C(=O)O	-2.6%[7.66 µM]	18.7%[13.5 µM]	.	-2.2%	.
Cc1cc(C(=O)CN2C(=O)NC(CC(C)C)C2=O)c(C)n1-c1ccccc1F (stereo not drawn)	6.3%	6.31µM*	.	.	-2.0%[46 µM]
